# High-throughput results as filed in PubChem.
# Rows were chosen to be rich in hits. Some 7.3% of all compounds tested hit in one or more screens of this group.
# NPC1 prom act – qHTS Assay for NPC1 Promoter Activators. 320,000 compounds, 2.4% hits. AID 485313, 2010. Potency, µM (highest dose often 9.22 µM), hits mostly activators. Huh7 NPC1 promoter luciferase reporter, 24 h; further: nearly all actives have a fitted effect of over 60% in size
#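 Luminescence from an NPC1 promoter-driven luciferase reporter in stably transfected Huh7 cells was measured after 24 h compound treatment at 37 °C, followed by 10 min ambient incubation with luciferase detection reagent.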
# Rab9 prom act – qHTS Assay for Rab9 Promoter Activators; Huh7 Rab9 promoter-luciferase reporter, luminescence, 24 h; Potency, µM (series often up to 9.22 µM), hits mostly activators; 320,000 compounds, 2.8% hits; AID 485297, 2010; further: nearly all actives have a fitted effect of over 60% in size
#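 Measured in stably transfected Huh7 cells bearing a Rab9 promoter–luciferase construct: 24 h compound treatment at 37 °C, followed by luminescence detection.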
# KinaseGlo FLuc – Counterscreen for Luciferase (Kinase-Glo TM) Inhibition | Kinase-Glo luciferase, ATP luminescence, 8 min | Luciferin 4-monooxygenase (Photuris pensylvanica), Q27757 | 200,000 compounds, 0.28% hits | Potency, µM (highest dose often 38.3 µM), actives largely listed as inhibitors | AID 1379, 2008; further: nearly all actives have a fitted effect of over 60% in size
#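 Recombinant Kinase-Glo luciferase, 10 uM ATP (linear range), luciferin; imidazole pH 7.2 / KCl / MgCl2 / Tween / BSA buffer; 8 min RT; luminescence.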
# FLuc modulator – qHTS profiling assay for firefly luciferase inhibitor/activator using purifed enzyme and Km concentrations of substrates (counterscreen for miR-21 project); purified FLuc, Km substrates, luminescence inhibition; Potency, µM (doses to about 57.5 µM), hits mostly inhibitors; 360,000 compounds, 6.9% hits; further: nearly all actives have a fitted effect of over 55% in size
# Target sequence (P08659 whole entry, looked up): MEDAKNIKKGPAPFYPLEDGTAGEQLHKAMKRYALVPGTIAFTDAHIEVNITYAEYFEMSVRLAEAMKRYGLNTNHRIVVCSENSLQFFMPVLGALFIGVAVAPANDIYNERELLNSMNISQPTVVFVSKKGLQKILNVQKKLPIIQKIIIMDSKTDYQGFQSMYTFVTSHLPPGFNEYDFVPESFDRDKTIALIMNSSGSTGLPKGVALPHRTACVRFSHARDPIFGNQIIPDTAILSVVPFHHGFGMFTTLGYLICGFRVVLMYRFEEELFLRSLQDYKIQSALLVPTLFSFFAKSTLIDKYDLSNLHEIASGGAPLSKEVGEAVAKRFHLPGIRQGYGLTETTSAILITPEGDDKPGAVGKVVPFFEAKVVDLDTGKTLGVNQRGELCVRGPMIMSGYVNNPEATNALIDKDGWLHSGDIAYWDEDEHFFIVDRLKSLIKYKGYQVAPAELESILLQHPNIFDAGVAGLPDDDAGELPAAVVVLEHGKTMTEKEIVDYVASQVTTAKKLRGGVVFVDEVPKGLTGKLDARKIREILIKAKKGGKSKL
#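 Purified P. pyralis luciferase (10nM final) with 10uM D-luciferin and 10uM ATP (Km levels) in 50mM Tris acetate pH 7.5, 10mM Mg acetate, 0.01% Tween-20, 0.05% BSA; qHTS 6-point titration, ~60 µM downward; luminescence read.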
# SMN2 splice up – qHTS Assay for Enhancers of SMN2 Splice Variant Expression. HEK293 SMN2-luciferase splicing reporter, luminescence, 30-36 h. Potency, µM (series often up to 46.1 µM), most hits filed as activators. 210,000 compounds, 2.8% hits; further: nearly all actives have a fitted effect of over 55% in size
#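 qHTS luciferase splicing reporter: luminescence rises when SMN2 exon 7 is included in transfected HEK293 cells. Compound exposure lasted 30-36 h at 37C, with 4.5 mM final sodium butyrate as control, followed by a ONE-Glo read.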
# Numbers stand for hits; i = inactive; ? = inconclusive; nt = no result shown; [ ] = dose if it differs, or a comment. The call rests on the fitted dose curve; in most records, active means well fitted curve in the direction sought with a large enough effect; inconclusive means small, poorly fitted or top-dose-only effect, or another doubt; inactive means no such curve, though single readings can be large; an effect the other way counts as inactive or inconclusive.
SMILES,NPC1 prom act,Rab9 prom act,KinaseGlo FLuc,FLuc modulator,SMN2 splice up
COc1ccc(-c2coc3c(O)c(OC)ccc3c2=O)cc1,nt,nt,i,nt,1.6µM
COc1ccc(Cl)cc1NC(=O)CSc1nnc2[nH]c(=O)cc(C)n12,nt,nt,nt,i,nt
COc1ccc(/C=N/NC(=O)c2ccc[nH]2)cc1,2.5µM,1.6µM,nt,5.4µM,nt
CC(C)c1ccc(NC(=O)CSc2ncnc3c2sc2ccccc23)cc1,nt,nt,nt,i,nt
O=c1sc2ccccc2n1Cc1ccccc1,i,i,i,i,i
CC1CCN(C(=O)CSc2nc3ccccc3s2)CC1,2.82µM,2.82µM,i,12µM,?
O=C(CCc1ccccc1)NC1CC(=O)N(c2cccc(F)c2)C1 (centres undefined),nt,nt,nt,i,nt
c1ccc(-c2noc(-c3cccnc3)n2)nc1,2.8µM,2µM,?,13µM,11µM
CCN(C(=O)NCc1noc2ccccc12)c1cc(C)ccc1C,nt,nt,nt,i,nt
Cc1ccc(NC(=O)CN2C(=O)CCc3ccccc32)cc1C,nt,nt,nt,23.9µM,nt
CN(C)c1ccc(C(=O)Nc2cccc(S(=O)(=O)NC3=NCCCCC3)c2)cc1,i,i,nt,nt,nt
O=C(O)CCNc1ccccc1C(=O)O,nt,nt,i[7.66 µM],nt,i[9.22 µM]
O=C(N/N=C/c1cccnc1)c1cc(O)c(O)c(O)c1,i,i,nt,i,nt
COc1cccc(C(=O)Nc2nc3ccccc3[nH]2)c1,0.56µM,0.71µM,13µM,0.76µM,?
C/C(=N/Nc1ccccc1C(=O)O)c1cccs1,?,3.5µM,nt,19µM,nt
O=C(Nc1cccc(-c2nc3ccccc3s2)c1)c1ccc2c(c1)OCO2,i,i,i,12µM,i
COc1ccc(-c2coc3c(CN4CCOCC4)c(O)ccc3c2=O)cc1,i,i,nt,i,nt
Cc1ccc(C(=O)NCCc2cccc(Cl)c2)cc1[N+](=O)[O-],i,i,i,27µM,i
CCOc1ccc(-c2nc(CSCC(=O)NCc3ccco3)c(C)o2)cc1,i,i,i,12µM,i
N/C(=N\OC(=O)CCCN1C(=O)c2ccccc2C1=O)c1ccccn1,i,?,i,i,i
C[C@@](N)(Cc1c[nH]c2ccccc12)C(=O)O,nt,nt,i[7.66 µM],nt,i[9.22 µM]
O=C(/C=C/c1cccs1)Nc1nc(-c2ccccc2)cs1,i,i,i,6.7µM,i
CCCc1nn(C)c(C(=O)Nc2cccc(Cl)c2)c1Cl,i,?,i,21µM,i
CN(C(=O)C1CCC(=O)N(Cc2cccc(F)c2)C1)C1CCCCC1 (centres undefined),3.2µM,2.5µM,nt,17µM,nt
CCOC(=O)c1sc(NC(=O)c2ccncc2)c(C#N)c1C,i,i,i,11µM,i
SMILES,NPC1 prom act,Rab9 prom act,KinaseGlo FLuc,FLuc modulator,SMN2 splice up
Clc1ccccc1-c1nnc(-c2ccccc2Cl)o1,4µM,2.5µM,i,8.5µM,13µM
COc1ccc(OC)c(S(=O)(=O)Nc2cccc(F)c2)c1,i,i,i,i,?
Cc1cccc(CC(=O)NCc2nc3cccnc3n2Cc2ccc(F)cc2)c1,nt,nt,nt,i,nt
Cc1cccc(C(=O)Nc2nc3ccc(S(C)(=O)=O)cc3s2)c1,2.2µM,?,nt,2.1µM,nt
O=C(CSc1nnc(-c2ccncc2)n1Cc1ccco1)OC1CCCCC1,i,i,i,i,i
O=C(Nc1ccccc1Br)C1CCCN(S(=O)(=O)c2cccc3nsnc23)C1 (centres undefined),nt,nt,nt,i,i
Cc1ccc(NC(=O)CN2C(=O)C(c3ccc(C(C)(C)C)cc3)=NC2(C)C)cc1,nt,nt,nt,i,i
O=C(Nc1ccc(SC(F)F)cc1)c1ccc2nccnc2c1,?,i,i,11µM,i
CC(C)c1ccc(NC(=O)Cn2nnc(C(=O)NCc3ccc(Cl)cc3)c2N)cc1,nt,nt,nt,i,nt
CCOC(=O)C12CC1/C(=N/O)c1ccccc1O2 (centres undefined),i,i,i,nt,i
CN=C1S/C(=C\c2ccc(Cl)cc2)C(=O)N1C,i,i,nt,i,nt
